Laboratory results reported in PubChem BioAssay (NCATS).
Results filed as inconclusive are left out. Calls of active or inactive are those of the source. Calls come from the whole dose curve; tested in HEK293 reporter line.

assay: qHTS for Inhibitors of the Functional Ribonucleoprotein Complex (vRNP) of Lassa (LASV) Arenavirus: LASV Primary Screen - GLuc reporter signal (AID 1347082); settings: LASV minigenome vRNP, Gaussia luciferase reporter; series mostly up to 57.5 µM; activity change, negative = inhibition: at the top concentration; note: nearly all actives have a fitted effect of over 60% in size
% is set by controls: 0 for no effect and ±100 for the full control effect.

| SMILES | activity change, negative = inhibition | Potency |
| --- | --- | --- |
| Cn1c(=O)c2c(ncn2CC(=O)O)n(C)c1=O | 1.49% (inactive) | – |
| CC1(C)O[C@@H]2C[C@H]3[C@@H]4CCC5=CC(=O)C=C[C@]5(C)[C@@H]4[C@@H](O)C[C@]3(C)[C@]2(C(=O)CO)O1 | 11.1% (inactive) | – |
| NC(=O)n1c(O)c(C(=O)c2cccs2)c2cc(Cl)ccc21 | -19.7% (inactive) | – |
| Cc1scc2c1N(C(=O)CN1CCN(C)CC1)c1ccccc1NC2=O | – | inactive |
| O=P(O)(O)C(O)(Cn1ccnc1)P(=O)(O)O | 7.61% [at 24.7 µM] (inactive) | – |
| Cc1ccc2ccc(Cl)cc2n1 | 2.51% (inactive) | – |
| CCC(=O)c1c(O)cc(O)cc1O | -8.71% (inactive) | – |
| CC(=O)OCC(=O)[C@@]1(O)[C@H](C)C[C@H]2[C@@H]3CCC4=CC(=O)C=C[C@]4(C)[C@@]3(F)[C@@H](O)C[C@@]21C | -0.697% (inactive) | – |
| CC(=O)c1ccc(O)c(C(N)=O)c1 | -4.08% (inactive) | – |
| CCOC(=O)C1=C(C)NC(C)=C(C(=O)OC)C1c1cccc([N+](=O)[O-])c1 (configuration not stated) | – | inactive |
| COc1ccc(-c2cc(=O)c3c(O)cc(O[C@@H]4O[C@H](CO[C@@H]5O[C@@H](C)[C@H](O)[C@@H](O)[C@H]5O)[C@@H](O)[C@H](O)[C@H]4O)cc3o2)cc1O | 3.99% (inactive) | – |
| NC(Cc1ccc(Cl)cc1)C(=O)O (configuration not stated) | – | inactive |
| Cc1cc(=O)oc2cc(O[C@@H]3SC[C@@H](O)[C@H](O)[C@H]3O)ccc12 | -1.09% (inactive) | – |
| CS(=O)(=O)c1ccc([C@@H](O)[C@@H](CF)NC(=O)C(Cl)Cl)cc1 | -5.69% (inactive) | – |
| CC(C)COC(=O)c1ccc(N)cc1 | -1.87% (inactive) | – |
| CCN(CC)C(C)CN1c2ccccc2Sc2ccccc21 (configuration not stated) | – | inactive |
| CCOc1ncc(F)c(=O)[nH]1 | -4.44% (inactive) | – |
